Experimental data from ChEMBL document CHEMBL1157539, “Thousands of chemical starting points for antimalarial lead identification” (Nature, 2010).

What follows are molecules tested on Plasmodium falciparum (assay: GSK_TCMDC: Inhibition of Plasmodium falciparum Dd2 in whole red blood cells, using parasite LDH activity as an index of growth. Test compounds present at 2uM).
Format: functional

Row | SMILES | Inhibition
1 | c1ccc2c(CNc3ccnc(NCc4cccc5ccccc45)n3)cccc2c1 | 71%
2 | O=C(N[C@H]1CCCC[C@H]1C(=O)O)c1ccccc1 | 3%
3 | CCCCc1ccc(C(=O)NC2CCN(C[C@H](O)c3ccnc4ccc(OC)cc34)CC2)cc1 | 22%
4 | Nc1cccc(CNCc2cccc(-c3cccc(-c4nc5cc(C(F)(F)F)ccc5[nH]4)c3)c2)c1.O=C(O)C(F)(F)F | 96%

Each molecule was assayed on HepG2 (assay: GSK_TCMDC: Percent inhibition of human HepG2 cell line. Test compounds present at 10uM.).
Format: functional

Row | SMILES | Inhibition
5 | CS(=O)(=O)CCN(CCS(C)(=O)=O)Cc1ccc(-c2ccc3ncnc(Nc4ccc(OCc5cccc(F)c5)c(Cl)c4)c3c2)o1.Cc1ccc(S(=O)(=O)O)cc1 | 0%
6 | O=C(NCc1ccc(Cl)c(Cl)c1)c1ccc(C2CCN(Cc3ccc4[nH]cnc4c3)CC2)cc1 | 1%
7 | COc1ccc(C(=O)NCC(C)(C)c2nc(-c3ccc(Cl)c(O)c3)c(-c3ccncc3)[nH]2)cc1OCCN(C(C)C)C(C)C.Cl | 62%
8 | COc1ccc2nc3cc(Cl)ccc3c(NCCCCN3CCNCC3)c2c1.Cl | 29%
9 | c1cc(Nc2nccc(-c3cnn4ncccc34)n2)cc(-c2cnco2)c1 | 54%
10 | Cc1[nH]c(C)c(-c2ccc(Oc3cccc(Cl)c3)cc2)c(=O)c1Cl | 40%
11 | CN1CCCN(c2ccnc3cc4c(cc23)N(C(=O)c2ccccc2Cl)CC4)CC1.Cl | 4%
12 | COc1ccc(C(=O)NC2CCN(c3ccnc4cc(Cl)ccc34)C2)cc1.O=C(O)C(F)(F)F (centres undefined) | 31%
13 | CCN(CCCN1CCCCC1)c1cc(C)nc(Nc2ccc(OC)cc2)n1.O=C(O)C(F)(F)F | 23%
14 | NCCCN(Cc1ccc(Cl)c(Cl)c1)C(=O)Nc1ccc(Cl)c(Cl)c1 | 100%
15 | CCCCSc1nc2c(c(=O)n1Cc1ccco1)C1(CCCCC1)Cc1ccccc1-2 | 13%
16 | CN(C)CCOc1ccc(/C(=C(/CCCn2ccnc2)c2ccccc2)c2ccc(O)cc2)cc1 | 13%
17 | CCCN1CCC=C(c2cccc(Nc3nccc(Nc4cc(OC)ccc4C)n3)c2)C1.Cl | 15%
18 | O=C(CSc1cccc[n+]1[O-])c1ccc(Cc2ncc(C(F)(F)F)cc2Cl)s1 | 13%
19 | CCN(CC)CCN(Cc1ccc(-c2ccc(C(F)(F)F)cc2)cc1)C(=O)Cn1c(CCc2cccc(F)c2F)cc(=O)c(C)c1C.O=C(O)C(O)C(O)C(=O)O | 35%
20 | Br.N=C(N)Nc1nc(-c2cccc(NC(=O)C(F)(F)F)c2)cs1 | 0%
21 | CS(=O)(=O)c1ccc2c(c1)CCN(CCC1CCC(NC(=O)C(=Cc3ccc(Cl)cc3Cl)c3ccc(-c4ccccc4)cc3)CC1)CC2 (centres undefined) | 33%
22 | COc1ccc(N2CCN(c3nc(Nc4ccc(NC(C)=O)cc4)nc(N4CCCC4)n3)CC2)cc1 | 0%
23 | O=C(Nc1ccc(Oc2ccc(OC(F)(F)F)cc2)cc1)c1ccco1 | 5%
24 | O=C(Nc1ccc(Cl)cc1)Nc1cccc(-c2ccc(-c3nc4ccccc4[nH]3)cc2)c1 | 19%

Row | SMILES | Inhibition
25 | CCCCCC(C)C(C)c1cc(O)c2c(c1)OC(C)(C)C=C2c1cc[n+]([O-])cc1 (centres undefined) | 11%
26 | COc1cc(-n2c(CN3CCCC3)nc3cc(-c4ccc(Cl)cc4)sc3c2=O)ccc1OCCN1CCCC1.O=C(O)C(F)(F)F | 66%
27 | O=C(/C=C/c1ccc(C(F)(F)F)cc1)NCCCCCN1CCCN(C(=O)Nc2ccc(F)c(Cl)c2)CC1 | 33%
28 | CCOC(=O)c1ccc(OCCCCCCOc2ccc(Br)cc2)cc1 | 12%
29 | O=S(=O)(c1cccc(C(F)(F)F)c1)N1CCC(CO)(Cc2cccc(C(F)(F)F)c2)CC1 | 3%
30 | O=C(Nc1cccc2ccccc12)N1CCC(NS(=O)(=O)c2cccc(C(F)(F)F)c2)CC1 | 0%
31 | O=C(NCCCN1CCCCC1)c1ccc(Nc2nccc(Nc3ccc(Oc4ccccc4)cc3)n2)cc1 | 30%
32 | CC(=O)Nc1ccc2[nH]cc(C3CCN(CCC4CCN(C(=O)/C=C/c5ccc(Cl)c(Cl)c5)CC4)CC3)c2n1 | 16%
33 | COc1ccc(CNC2CCN(C)CC2)cc1-c1ccc(S(=O)(=O)NCCc2ccccn2)c(F)c1.O=C(O)C(F)(F)F | 3%
34 | Cl.N=C(N)NN=Cc1ccc2c(c1)Cc1ccccc1-2 | 72%
35 | CC(C)(C)c1ccc(CN2CCC(CNC(=O)c3cc(-c4ccccc4F)cs3)C2)cc1.O=C(O)C(F)(F)F (centres undefined) | 46%
36 | CC(Cc1ccc(NC(=O)c2ccc(NCCc3ccccc3)cc2)cc1)NCCc1cccc(Cl)c1.Cl (centres undefined) | 25%
37 | O=C(Nc1ccc(S(=O)(=O)N2CCCC2)cc1)c1cc(-c2cccnc2)nc2ccc(Cl)cc12 | 4%
38 | COc1ccc(CN2CCCN(Cc3cccc(C(=O)Nc4ccc(C(C)(C)C)cc4)c3)CC2)cc1.O=C(O)C(F)(F)F | 46%
39 | C=C(C)CSc1nc2c(c(=O)n1CCc1ccccc1)C1(CCCC1)Cc1ccccc1-2 | 14%
40 | COc1ccc(-c2cnc3ccc(N4CCCC4)nn23)cc1OC.O=CO | 40%
41 | c1ccc2c(CNc3ccnc(NCc4cccc5ccccc45)n3)cccc2c1 | 51%
42 | O=C(N[C@H]1CCCC[C@H]1C(=O)O)c1ccccc1 | 7%
43 | CCCCc1ccc(C(=O)NC2CCN(C[C@H](O)c3ccnc4ccc(OC)cc34)CC2)cc1 | 24%
44 | Nc1cccc(CNCc2cccc(-c3cccc(-c4nc5cc(C(F)(F)F)ccc5[nH]4)c3)c2)c1.O=C(O)C(F)(F)F | 8%
